According to PubChem BioAssay (NCI):
Compounds without any hit were thinned out: in the full panel of roughly 79,000, 15% have a hit. Calls of active or inactive are those of the source. Cut-off read from the data, not from the text of the source: active = growth inhibition above about 70%; inactive = the rest.

Experiments:
[1] = NCI Yeast Anticancer Drug Screen. Data for the rad52 strain (AID 147);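 note: 0% = growth of vehicle-treated control cultures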; conditions: S. cerevisiae rad52 mutant growth inhibition, stronger effect = higher value
Summary of the method: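 Read-out: growth inhibition versus vehicle-treated controls. Cells were a DNA repair-deficient yeast strain treated with compounds.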

[2] = NCI Yeast Anticancer Drug Screen. Data for the wt1 strain (AID 149);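 note: 0% = growth of vehicle-treated wt1 cultures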; conditions: S. cerevisiae wt1 strain (SPY 50644) growth inhibition, stronger effect = higher value
Summary of the method: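 Measured: growth of wt1 yeast under compound versus vehicle treatment, reported as inhibition.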

[3] = NCI Yeast Anticancer Drug Screen. Data for the rad50EPP+ strain (AID 151);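 note: 0% = growth of vehicle-treated control cultures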; conditions: S. cerevisiae rad50 mutant strain, stronger effect = higher value
Summary of the method: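 Growth inhibition read against vehicle controls in rad50EPP+ yeast, a strain altered in DNA damage repair, after compound exposure.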

[4] = NCI Yeast Anticancer Drug Screen. Data for the mgt1 strain (AID 153); conditions: S. cerevisiae mgt1 mutant growth inhibition, stronger effect = higher value
Summary of the method: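 mgt1 yeast grown with test compound; read-out is growth inhibition versus vehicle-treated cultures.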

[5] = NCI Yeast Anticancer Drug Screen. Data for the rad50 strain (AID 155);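 note: 0% = growth of vehicle-only cultures of the same strain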; conditions: S. cerevisiae rad50 strain growth inhibition, stronger effect = higher value
Summary of the method: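 Growth of the mutant yeast was measured after compound exposure and referenced to vehicle-treated cultures.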

[6] = NCI Yeast Anticancer Drug Screen. Data for the mec2-1 strain (AID 157); conditions: S. cerevisiae mec2-1 strain, stronger effect = higher value
Summary of the method: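 Yeast mec2-1 mutant treated with compound. Readout: growth inhibition vs vehicle controls.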

[7] = NCI Yeast Anticancer Drug Screen. Data for the rad14 strain (AID 159);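 note: 0% = growth of vehicle-treated control cultures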; conditions: S. cerevisiae rad14 strain growth inhibition, stronger effect = higher value
Summary of the method: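 Here, inhibition of yeast growth was measured after compound exposure, using a strain with a genetic defect in DNA damage repair and vehicle-treated cultures as the reference.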

[8] = NCI Yeast Anticancer Drug Screen. Data for the sgs1 mgt1 strain (AID 161);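 note: 0% = growth of cultures given vehicle only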; conditions: S. cerevisiae sgs1 mgt1 strain, stronger effect = higher value
Summary of the method: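 Inhibition of yeast growth, normalised to vehicle-treated controls, is reported for a strain bearing genetic alterations in DNA damage repair.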

[9] = NCI Yeast Anticancer Drug Screen. Data for the CLN2oe strain (AID 163);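 note: 0% = growth of vehicle-only control cultures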; conditions: S. cerevisiae CLN2oe strain, stronger effect = higher value
Summary of the method: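 Read-out: yeast growth inhibition, expressed relative to vehicle-only controls. The strain bears an engineered cell-cycle alteration.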

[10] = NCI Yeast Anticancer Drug Screen. Data for the cln2 rad14 strain (AID 165);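 note: 0% = growth equal to vehicle treated cultures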; conditions: S. cerevisiae cln2 rad14 strain, stronger effect = higher value
Summary of the method: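 cln2 rad14 yeast strain; compound exposure; growth inhibition read vs vehicle controls.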

[11] = NCI Yeast Anticancer Drug Screen. Data for the mlh1 strain (AID 171);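 note: 0% = growth of vehicle-treated control cultures of the same strain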; conditions: S. cerevisiae mlh1 strain growth inhibition, stronger effect = higher value
Summary of the method: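 Read-out: growth inhibition versus vehicle controls. Strain: engineered yeast with a defined DNA repair or cell cycle defect, compound-treated.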

[12] = NCI Yeast Anticancer Drug Screen. Data for the sgs1 strain (AID 173);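 note: 0% = growth of vehicle-only control cultures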; conditions: S. cerevisiae sgs1 mutant, stronger effect = higher value
Summary of the method: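 Read-out: yeast growth inhibition relative to vehicle controls, following compound exposure of a strain with a defined DNA repair/cell cycle alteration.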

[13] = NCI Yeast Anticancer Drug Screen. Data for the mlh1 rad18 strain (AID 175); conditions: S. cerevisiae mlh1 rad18 strain growth inhibition, stronger effect = higher value
Summary of the method: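 Yeast w/ defined DNA-repair lesions; compound exposure; growth vs vehicle controls → % inhibition.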

[14] = NCI Yeast Anticancer Drug Screen. Data for the rad18 strain (AID 177); conditions: S. cerevisiae rad18 mutant growth inhibition, stronger effect = higher value
Summary of the method: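 Readout: growth inhibition vs vehicle controls. Cells: genetically altered yeast strain, DNA repair defect.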

[15] = NCI Yeast Anticancer Drug Screen. Data for the bub3 strain (AID 167); conditions: S. cerevisiae bub3 mutant strain, stronger effect = higher value
Summary of the method: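 Whole-cell yeast assay. The mutant strain was incubated with compounds, and growth inhibition was determined by comparison with vehicle-treated cells.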

[16] = NCI Yeast Anticancer Drug Screen. Data for the wt2 strain (AID 169);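 note: 0% = growth of vehicle-treated yeast cultures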; conditions: S. cerevisiae wt2 strain growth inhibition, stronger effect = higher value
Summary of the method: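 Read-out: growth inhibition versus vehicle-treated control cultures after compound exposure of the yeast strain.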

[17] = at 5.0 µM (retest, dose inferred, filed as 0.5)
[18] = at 50.0 µM (retest, dose inferred, filed as 5.0)

Measured: growth inhibition

O=[N+]([O-])c1ccc2c(c1)/C(=N/N=C1c3ccccc3Cc3ccccc31)c1cc([N+](=O)[O-])cc([N+](=O)[O-])c1-2
inactive: [1]; at 1.2 µM 9% | [1]; at 3.7 µM 32% | [2]; at 1.2 µM -19% | [2]; at 3.7 µM 21% | [3]; at 1.2 µM -7% | [4]; at 1.2 µM 16% | [5]; at 1.2 µM -10% | [5]; at 3.7 µM 60% | [5]; [17] 9% | [6]; at 1.2 µM 16% | [6]; [17] 24% | [7]; at 1.2 µM 16% | [7]; at 3.7 µM 53% | [9]; at 1.2 µM 28% | [9]; at 3.7 µM 50% | [10]; [17] 25% | [11]; at 1.2 µM 15% | [11]; at 3.7 µM 50% | [12]; at 1.2 µM 18% | [12]; at 3.7 µM 64% | [13]; [17] 27% | [14]; at 1.2 µM 50%
active: [1]; at 11.0 µM 91% | [1]; at 33.0 µM 98% | [1]; at 100.0 µM 96% | [2]; at 11.0 µM 99% | [2]; at 33.0 µM 99% | [2]; at 100.0 µM 97% | [3]; at 3.7 µM 86% | [3]; at 11.0 µM 99% | [3]; at 33.0 µM 97% | [3]; at 100.0 µM 94% | [4]; at 3.7 µM 74% | [4]; at 11.0 µM 99% | [4]; at 33.0 µM 98% | [4]; at 100.0 µM 93% | [5]; at 11.0 µM 96% | [5]; at 33.0 µM 98% | [5]; [18] 96% | [5]; at 50.0 µM 82.7% | [5]; at 100.0 µM 94% | [6]; at 3.7 µM 78% | [6]; at 11.0 µM 99% | [6]; at 33.0 µM 98% | [6]; [18] 96% | [6]; at 50.0 µM 81.5% | [6]; at 100.0 µM 95% | [7]; at 11.0 µM 98% | [7]; at 33.0 µM 99% | [7]; at 100.0 µM 95% | [8]; [17] 75% | [8]; [18] 98% | [8]; at 50.0 µM 89.2% | [9]; at 11.0 µM 99% | [9]; at 33.0 µM 99% | [9]; at 100.0 µM 95% | [10]; [18] 97% | [10]; at 50.0 µM 85.8% | [11]; at 11.0 µM 99% | [11]; at 33.0 µM 98% | [11]; at 100.0 µM 93% | [12]; at 11.0 µM 99% | [12]; at 33.0 µM 99% | [12]; at 100.0 µM 95% | [13]; [18] 96% | [13]; at 50.0 µM 82.5% | [14]; at 3.7 µM 81% | [14]; at 11.0 µM 97% | [14]; at 33.0 µM 97% | [14]; at 100.0 µM 94%

COc1ccc(C(=O)Oc2ccccc2Br)cc1
inactive: [1]; at 1.2 µM 5% | [1]; at 3.7 µM 6% | [1]; at 11.0 µM 3% | [1]; at 33.0 µM 19% | [1]; at 100.0 µM 44% | [2]; at 1.2 µM -5% | [2]; at 3.7 µM -7% | [2]; at 11.0 µM -10% | [2]; at 33.0 µM -10% | [2]; at 100.0 µM -3% | [3]; at 1.2 µM 13% | [3]; at 3.7 µM 22% | [3]; at 11.0 µM 26% | [3]; at 33.0 µM 35% | [3]; at 100.0 µM 62% | [4]; at 1.2 µM -8% | [4]; at 3.7 µM -5% | [4]; at 11.0 µM -7% | [4]; at 33.0 µM -5% | [4]; at 100.0 µM 25% | [5]; at 1.2 µM 8% | [5]; at 3.7 µM 7% | [5]; [17] 5% | [5]; at 11.0 µM 8% | [5]; at 33.0 µM 28% | [5]; [18] 64% | [5]; at 50.0 µM 6.6% | [5]; at 100.0 µM 62% | [6]; at 1.2 µM -5% | [6]; at 3.7 µM -8% | [6]; [17] -20% | [6]; at 11.0 µM -10% | [6]; at 33.0 µM -7% | [6]; [18] 8% | [6]; at 50.0 µM 5.05% | [6]; at 100.0 µM 20% | [7]; at 1.2 µM 3% | [7]; at 3.7 µM -1% | [7]; at 11.0 µM -1% | [7]; at 33.0 µM 10% | [7]; at 100.0 µM 39% | [8]; [17] 0% | [8]; at 50.0 µM 36.1% | [9]; at 1.2 µM -4% | [9]; at 3.7 µM -12% | [9]; at 11.0 µM -18% | [9]; at 33.0 µM -14% | [9]; at 100.0 µM 9% | [15]; at 1.2 µM 3% | [15]; at 3.7 µM 2% | [15]; [17] 18% | [15]; at 11.0 µM -2% | [15]; at 33.0 µM 5% | [15]; at 50.0 µM 32.4% | [15]; at 100.0 µM 19% | [16]; at 1.2 µM -5% | [16]; at 3.7 µM -13% | [16]; at 11.0 µM -11% | [16]; at 33.0 µM -10% | [16]; at 100.0 µM 0% | [11]; at 1.2 µM -1% | [11]; at 3.7 µM 0% | [11]; at 11.0 µM -2% | [11]; at 33.0 µM 8% | [11]; at 100.0 µM 39% | [12]; at 1.2 µM -18% | [12]; at 3.7 µM -13% | [12]; at 11.0 µM -11% | [12]; at 33.0 µM 3% | [12]; at 100.0 µM 36% | [13]; [17] 5% | [13]; at 50.0 µM 7.85%
active: [8]; [18] 78% | [15]; [18] 75% | [13]; [18] 90%
